Source: PubChem
Most compounds without a hit are left out; they make up all but 3.7% or so of the library.
BoNT A protease – inhibitors of Botulinum neurotoxin A light chain protease | multiplex microsphere protease substrate cleavage, flow cytometry | inhibition, % at 10 µM | hit rate 0.17% among 360,000 | AID 588499
Anthrax LF inh2 – blocks Bacillus anthracis lethal factor protease; P15917; multiplex microsphere protease cleavage assay, LF; inhibition, % at 10 µM; hit rate 0.12% among 360,000; AID 588501
MazEF act – activators of E. coli MazEF toxin-antitoxin RNase; AID 504720; activation, % at 20 µM; hit rate 0.32% among 350,000; P0AE70; FAM/BHQ RNA-DNA oligo cleavage fluorescence, 5 h; in the data active = activation above about 50%
Target sequence (P0AE70 whole entry, looked up): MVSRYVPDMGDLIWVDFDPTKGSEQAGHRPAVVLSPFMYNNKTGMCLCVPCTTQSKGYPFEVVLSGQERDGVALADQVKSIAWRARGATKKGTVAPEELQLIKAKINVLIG
BoNT-F LC inh – inhibitors of Botulinum neurotoxin F light chain protease. Multiplex microsphere protease cleavage assay, flow cytometry. inhibition, % at 10 µM. hit rate 0.22% among 360,000; in the data active = inhibition above about 35%, passing the limit was not always enough; inconclusive = no clear call, values can overlap the other calls
Autofluor counter – compound fluorescence in toxin protease inhibitor counterscreen. compound autofluorescence counterscreen, microsphere flow cytometry; stronger effect = higher value. fluorescence intensity (concentration not given with the values). hit rate 3.1% among 360,000; in the data active = fluorescence intensity above about 16000; inconclusive = no clear call, values can overlap the other calls
Of the large screens only hits and unclear results are named; the others gave an inactive call. Cut-off read from the data, not from the text of the source, unless noted: active = inhibition above about 30%; inconclusive = no clear call, values can overlap the other calls; inactive = below that.

COc1ccc(OCCNC(=S)Nc2cccc3ccccc23)cc1	Autofluor counter 22439
c1ccc(CCNc2nc(-c3ccccn3)nc3ccccc23)cc1	none (no result: BoNT A protease, Anthrax LF inh2, BoNT-F LC inh, Autofluor counter)
COc1ccc(CC(NC(C)=O)C(=O)N2CCN(C(=O)Nc3ccc(Cl)cc3)CC2)cc1OC (stereo not given)	Autofluor counter 22516
CCn1cc(C(=O)N2CCCC2)c(=O)c2cc(S(=O)(=O)N3CC(C)CC(C)C3)ccc21 (stereo not given)	none
COc1ccc(-n2c(SCC(=O)NCCC(C)C)nc3ccsc3c2=O)cc1	Autofluor counter 21316
CCNC(=O)COC(=O)C1CCC(=O)N(c2ccc(OC)cc2)C1c1ccc(OC)cc1 (stereo not given)	Autofluor counter 21386
COc1ccc(Nc2nc3c(C)cccc3cc2C#N)c(OC)c1	none
COc1ccc(COCC(O)CN2CCN(S(=O)(=O)c3ccc(C(C)C)cc3)CC2)cc1 (stereo not given)	none
CSc1ccccc1NC(=O)COc1ccc(S(=O)(=O)N2CCCC2)cc1	Autofluor counter 22225
Cc1ccc(NC(=O)CSc2nsc(SCC(=O)Nc3ccc(C)cc3C)c2C#N)c(C)c1	none
COc1ccc(Nc2nc3cc(C)ccc3cc2C#N)c(OC)c1	MazEF act 62.2
Clc1ccc(CNc2ccc(CNc3ncn[nH]3)cc2)cc1	none
O=c1oc2cc(O)ccc2cc1-c1nc2c(s1)CCc1ccccc1-2	BoNT A protease 47.3
CCOC(=O)Cc1nc2nc(C)cc(C)n2n1	none
CCn1c(SCC(=O)Nc2ccc(C)cc2)nnc1-c1ccc(O)cc1	Autofluor counter 17034
COc1ccc(N2C(=O)CC(Nc3ccc(C)cc3)C2=O)cc1 (stereo not given)	BoNT A protease inconclusive, Autofluor counter 21164
FC(F)(F)c1ccc(/C=N/N2CCN(Cc3cccc4ccccc34)CC2)cc1	Autofluor counter 17471
Cc1c(Br)c([N+](=O)[O-])nn1C(C)C(=O)NCc1cccnc1 (stereo not given)	Autofluor counter 20382
O=C(NC(NCc1ccccn1)(C(F)(F)F)C(F)(F)F)c1ccco1	Autofluor counter 22419
CCCC(=Nc1ccc(N)cc1)C1=C(O)C(C(=O)OC)C(C)(C)CC1=O (stereo not given)	BoNT A protease inconclusive, Autofluor counter 23098
COc1ccc(CNCCc2ccccc2)cc1OCC(N)=O	Autofluor counter 20991
O=C(Nc1ccccc1)OCN1C(=O)c2ccccc2C1=O	Autofluor counter 17484
O=C(Nc1ccc(OC(F)(F)F)cc1)c1[nH]ncc1[N+](=O)[O-]	none
Cc1ccc(S(=O)(=O)N2CCN(c3nc(C(C)C)c4c(c3C#N)CC(C)(C)OC4)CC2)cc1	Autofluor counter 22172
CCn1nc(C)c(CNC(=O)c2cc(COc3ccccc3SC)on2)c1C	none
CC(C)(C)N(Cc1ccccc1)C(=O)COC(=O)c1ccc(N2CCCC2=O)cc1	none
COc1ccc(C(O)c2nc(-c3cc4ccccc4o3)cs2)cc1 (stereo not given)	none (no result: MazEF act)
C[C@H]1CN([C@@H](C)CO)C(=O)c2cc(Br)cnc2O[C@H]1CN(C)S(=O)(=O)c1ccccc1F	none
COc1ccc(C2C3=C(N=C4SCC(=O)N42)c2ccccc2CC3)cc1OC (stereo not given)	Autofluor counter 24021
Cc1ccc(CC(=O)NNC(=O)c2cccs2)cc1C	none
CCOC(=O)CNC(=O)c1sc2ncnc(N3CCc4ccccc4C3)c2c1C	Autofluor counter 19828
Fc1ccc2c(c1)[C@H]1OCC[C@H]1[C@@H](c1ccco1)N2	Autofluor counter 23934
CCC(C)C(N)C(=O)NC(CCC(=O)OCc1ccccc1)C(N)=O (stereo not given)	MazEF act 68
Cc1ccccc1OCCOC(=O)c1cc(S(=O)(=O)N2CCOCC2)ccc1C	none
Cc1ccc(-c2noc(C3CCCN(C(=O)c4c(F)cccc4F)C3)n2)cc1 (stereo not given)	Autofluor counter 21313
CCOc1ccccc1NC(=O)Nc1cccc(C(C)=O)c1	Autofluor counter 23270
Cc1cccc(CNC(=O)c2ccccc2N)c1	none
O=C(Nc1cccc([N+](=O)[O-])c1)c1ccc2nc(N3C(=O)CCC3=O)sc2c1	BoNT A protease inconclusive, Autofluor counter 21930
O=C(NCCc1ccccc1F)C1CCCN1S(=O)(=O)c1ccc2ccccc2c1 (stereo not given)	Autofluor counter 20558
Cc1ccc(C(=O)NNC(=O)CSc2nnc(C3CC3)n2C)cc1	none
CCOC(=O)c1c(N)sc(C(=O)N(C)C)c1CN1CCOCC1	Autofluor counter 20070
O=C(CCS(=O)(=O)Cc1ccc(Cl)cc1)NCCCN1CCOCC1	Autofluor counter 23981
O=C(c1csc2ccccc12)N1CCN(c2ccc(Cl)c(Cl)c2)CC1	none
CC(C)CC(NC(=O)C1CCC(C)CC1)C(=O)NCCN1CCOCC1 (stereo not given)	none
Cc1ccc2[nH]c(=O)c(N3CCOCC3)c(-c3ccccc3)c2c1	BoNT A protease inconclusive, Autofluor counter 25661
O=C(NCC1COCCO1)c1cc(COc2ccc(F)cc2F)on1 (stereo not given)	none
c1ccc(CSc2nnc(-c3ccccn3)n2-c2ccccc2)cc1	none
CC(C)(C)C1CCc2onc(C(=O)Nc3cccnc3)c2C1 (stereo not given)	none
COc1cccc(/C=c2\s/c(=C/C(=O)c3ccc(C)cc3)[nH]c2=O)c1OC	none
CN(C)c1nc(SCCOC(=O)COc2ccc(Cl)cc2Cl)nc(N(C)C)n1	BoNT A protease inconclusive
CC1Oc2ccccc2N(CC(=O)NCC2CCCO2)C1=O (stereo not given)	Autofluor counter 23344
O=C(C1CCCCC1)N1CCC2CC1c1cc(-c3ccc4c(c3)OCO4)ccc12 (stereo not given)	none (no result: MazEF act)
Cc1sc2ncnc(N3CCC(C(=O)Nc4nc(-c5ccc(F)cc5)cs4)CC3)c2c1C	none
N#Cc1cc2cc(Cl)ccc2[nH]c1=O	none (no result: MazEF act)
O=C(O)c1ccc2c(c1)S(=O)(=O)c1cc(N3CCN(c4ncccn4)CC3)ccc1C2=O	none
Cc1ccc(CNC(=O)c2ccccc2N)cc1	Autofluor counter 19203
COc1ccc(CNC(=O)CSc2nnc(C)s2)cc1	BoNT A protease inconclusive, Autofluor counter 19126
CN(C)CCNc1nc(-c2ccccc2F)c2sccc2n1	none (no result: MazEF act)
Cc1ccc(OCCSc2nnc(-c3cccs3)n2C)cc1	BoNT A protease inconclusive, Autofluor counter 20327
COc1cc(/C=C/CNC[C@H]2O[C@@H](n3cnc4c(=O)[nH]c(N)nc43)[C@H](O)[C@@H]2O)ccc1O	none (no result: MazEF act)
CSc1ccc(/C=N/n2nnnc2N)cc1	Autofluor counter 22907
CCC(=O)N1CN(S(=O)(=O)c2ccc(C)cc2)CC1C (stereo not given)	Autofluor counter 21656
Cc1ccccc1CN1CCNC(=O)C1CC(=O)NC1CCCCCCC1 (stereo not given)	none
COC(=O)c1ccc(CS(=O)(=O)c2ccc(C)cc2)cc1	BoNT A protease inconclusive, Autofluor counter 21233
Cc1ccc(NC(=O)c2ccc(NCC3CCCO3)c([N+](=O)[O-])c2)cc1Cl (stereo not given)	MazEF act 267
COc1ccc(C(=O)NCc2ccc3c(c2)OCO3)cc1	none
COc1ccc(-c2nc3c(n2O)CCC/C3=N\O)cc1	BoNT A protease inconclusive, Autofluor counter 21176
